From PubChem BioAssay (EPA / NIEHS) come the findings set out here.

Active and inactive are the calls of the source. The calls were made as follows: active = hit-call score of the fitted dose curve at least 0.9, where 1 is the maximum; inactive = score below 0.9.

What all share (conditions): mRNA level, 48 h; actives raise or lower the signal
Read-out in experiment [1]: Glutathione S-Transferase (GSTA2), GSTA2 (gene 2939)
As to the kind of experiment: LTEA_HepaRG_GSTA2: Life Technologies and Expression Analysis (LTEA) Assay for Glutathione S-Transferase (GSTA2) using HepaRG (AID 2283497). The gist of the method:
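Differentiated human HepaRG cells were exposed in duplicate for 48 h in serum-free induction medium, 8 points from 100 uM top in half-log steps, 0.5% DMSO. GSTA2 mRNA was measured by TaqMan qRT-PCR, normalized to ACTB, GAPDH and POLR2A; bidirectional fit versus DMSO.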

Read-out in experiment [2]: Glutamate-cysteine ligase catalytic (GCLC), GCLC (gene 2729)
As to the kind of experiment: LTEA_HepaRG_GCLC: Life Technologies and Expression Analysis (LTEA) Assay for Glutamate-cysteine ligase catalytic (GCLC) using HepaRG (AID 2283498). The method, boiled down: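 Differentiated HepaRG cells exposed 48 h in serum-free induction medium, eight-point half-log series topping at 100 uM in 0.5% DMSO, duplicates. GCLC mRNA by qRT-PCR normalized to ACTB, GAPDH and POLR2A, fitted bidirectionally versus DMSO.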

Read-out in experiment [3]: growth arrest and DNA damage 45 (GADD45G), GADD45G (gene 10912)
As to the kind of experiment: LTEA_HepaRG_GADD45G: Life Technologies and Expression Analysis (LTEA) Assay for growth arrest and DNA damage 45 (GADD45G) using HepaRG (AID 2283499). The method, boiled down: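 Differentiated human HepaRG cells, 48 h post-plating, exposed 48 h in serum-free induction medium to 8 half-log concentrations (top 100 uM, 0.5% DMSO) in duplicate. GADD45G mRNA measured by Fluidigm TaqMan qRT-PCR, normalized to ACTB, GAPDH, POLR2A; bidirectional fit versus DMSO.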

Read-out in experiment [4]: Glutamate-cysteine ligase regulatory (GCLM), GCLM (gene 2730)
Nature of the experiment: LTEA_HepaRG_GCLM: Life Technologies and Expression Analysis (LTEA) Assay for Glutamate-cysteine ligase regulatory (GCLM) using HepaRG (AID 2283500). The method, boiled down: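 Differentiated HepaRG cells exposed 48 h in serum-free induction medium to eight half-log concentrations up to 100 uM (0.5% DMSO). GCLM mRNA by TaqMan qRT-PCR, normalized to ACTB, GAPDH and POLR2A; bidirectional fit versus DMSO.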

Read-out in experiment [5]: Glutathione S-transferase M3 (GSTM3), GSTM3 (gene 2947)
Nature of the experiment: LTEA_HepaRG_GSTM3: Life Technologies and Expression Analysis (LTEA) Assay for Glutathione S-transferase M3 (GSTM3) using HepaRG (AID 2283501). The gist of the method:
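Differentiated human HepaRG cells were exposed in duplicate for 48 h in serum-free induction medium, 8 points from 100 uM top in half-log steps, 0.5% DMSO. GSTM3 mRNA was measured by TaqMan qRT-PCR, normalized to ACTB, GAPDH and POLR2A; bidirectional fit versus DMSO.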

Read-out in experiment [6]: Heat shock 70 kDa protein 1 (HSPA1A), gene 3303
As to the kind of experiment: LTEA_HepaRG_HSPA1A: Life Technologies and Expression Analysis (LTEA) Assay for Heat shock 70 kDa protein 1 (HSPA1A) using HepaRG (AID 2283502). The gist of the method:
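Human HepaRG cells in serum-free induction medium were exposed in duplicate for 48 h to 8 half-log concentrations, highest 100 uM, in 0.5% DMSO. HSPA1A mRNA read by TaqMan qRT-PCR, normalized to ACTB, GAPDH, POLR2A, fitted bidirectionally against DMSO.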

Read-out in experiment [7]: Hypoxia-inducible factor 1-alpha (Homo sapiens) (UniProt Q16665)
As to the kind of experiment: LTEA_HepaRG_HIF1A: Life Technologies and Expression Analysis (LTEA) Assay for Hypoxia-inducible factor 1 (HIF1A) Trancription factor using HepaRG (AID 2283503). The gist of the method:
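Differentiated HepaRG cells in serum-free induction medium exposed 48 h, in duplicate, to 8-point half-log series from 100 uM in 0.5% DMSO. HIF1A mRNA measured by TaqMan qRT-PCR, normalized to ACTB/GAPDH/POLR2A, fitted bidirectionally versus DMSO.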

Read-out in experiment [8]: 3-Hydroxy-3-Methylglutaryl-CoA Synthase 2 (HMGCS2), HMGCS2 (gene 3158)
As to the kind of experiment: LTEA_HepaRG_HMGCS2: Life Technologies and Expression Analysis (LTEA) Assay for 3-Hydroxy-3-Methylglutaryl-CoA Synthase 2 (HMGCS2) using HepaRG (AID 2283504). The method, boiled down:
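Human HepaRG cells in serum-free induction medium were exposed in duplicate for 48 h to 8-point half-log series from 100 uM top in 0.5% DMSO. HMGCS2 mRNA measured by TaqMan qRT-PCR, normalised to ACTB, GAPDH, POLR2A; bidirectional fit versus DMSO.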

Read-out in a further experiment: HGF (gene 3082)
As to the kind of experiment: LTEA_HepaRG_HGF: Life Technologies and Expression Analysis (LTEA) Assay for Hepatocyte Growth Facto (HGF) using HepaRG (AID 2283505). The method, boiled down:
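Differentiated HepaRG cells in serum-free induction medium exposed 48 h in duplicate, 8 half-log concentrations from 100 uM in 0.5% DMSO. HGF mRNA by qRT-PCR, normalised to ACTB, GAPDH, POLR2A; bidirectional fitting.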

Read-out in experiment [9]: Insulin Like Growth Factor 1 (IGF1), IGF1 (gene 3479)
Nature of the experiment: LTEA_HepaRG_IGF1: Life Technologies and Expression Analysis (LTEA) Assay for Insulin Like Growth Factor 1 (IGF1) using HepaRG (AID 2283506). The method, boiled down: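 Differentiated HepaRG cells in serum-free induction medium, exposed 48 h in duplicate to 8 half-log concentrations up to 100 uM in 0.5% DMSO. IGF1 mRNA by Fluidigm qRT-PCR, normalised to ACTB, GAPDH and POLR2A.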

Read-out in experiment [10]: Insulin-like growth factor-binding protein 1 (IGFBP1), IGFBP1 (gene 3484)
As to the kind of experiment: LTEA_HepaRG_IGFBP1: Life Technologies and Expression Analysis (LTEA) Assay for Insulin-like growth factor-binding protein 1 (IGFBP1) using HepaRG (AID 2283508). The gist of the method:
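HepaRG cells, plated 48 h then switched to serum-free induction medium, exposed in duplicate for 48 h to 8-point half-log series from 100 uM in 0.5% DMSO. mRNA measured by qRT-PCR, normalized to ACTB/GAPDH/POLR2A; bidirectional fit versus DMSO.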

Read-out in experiment [11]: Interleukin 6 (IL6), IL6 (gene 3569)
Nature of the experiment: LTEA_HepaRG_IL6: Life Technologies and Expression Analysis (LTEA) Assay for Interleukin 6 (IL6) using HepaRG (AID 2283509). The method, boiled down: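 HepaRG cells exposed in duplicate for 48 h to eight half-log concentrations, top 100 uM, in 0.5% DMSO serum-free induction medium. mRNA measured by qRT-PCR, normalized to ACTB, GAPDH and POLR2A. Bidirectional fit versus DMSO.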

Read-out in experiment [12]: Interleukin 6 Receptor (IL6R), IL6R (gene 3570)
Nature of the experiment: LTEA_HepaRG_IL6R: Life Technologies and Expression Analysis (LTEA) Assay for Interleukin 6 Receptor (IL6R) using HepaRG (AID 2283510).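 As to AC50: TaqMan qRT-PCR signal normalized to ACTB GAPDH and POLR2A housekeeping genes.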 The gist of the method:
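Differentiated HepaRG cells, plated 48 h, then exposed in duplicate for 48 h in serum-free induction medium to 8 half-log concentrations (top 100 uM, 0.5% DMSO). IL6R mRNA measured by TaqMan qRT-PCR, normalized to ACTB/GAPDH/POLR2A; bidirectional fit vs DMSO.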

Read-out in experiment [13]: Potassium channel subfamily K member 1 (KCNK1), KCNK1 (gene 3775)
As to the kind of experiment: LTEA_HepaRG_KCNK1: Life Technologies and Expression Analysis (LTEA) Assay for Potassium channel subfamily K member 1 (KCNK1) using HepaRG (AID 2283511). The gist of the method: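 Differentiated HepaRG cells, 48 h exposure in serum-free induction medium with 0.5% DMSO; 8 concentrations, half-log from 100 uM, duplicate. KCNK1 mRNA by qRT-PCR, normalized to ACTB, GAPDH, POLR2A; bidirectional fit vs DMSO.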

Read-out in experiment [14]: Keratin 19 (KRT19), KRT19 (gene 3880)
Nature of the experiment: LTEA_HepaRG_KRT19: Life Technologies and Expression Analysis (LTEA) Assay for Keratin 19 (KRT19) using HepaRG (AID 2283512). The gist of the method: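 Differentiated HepaRG cells in serum-free induction medium, exposed 48 h in duplicate to 8 half-log concentrations up to 100 uM in 0.5% DMSO. KRT19 mRNA by qRT-PCR, normalized to ACTB, GAPDH, POLR2A; bidirectional fit vs DMSO.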

Read-out in experiment [15]: JUN Transcription Factor, JUN (gene 3725)
Nature of the experiment: LTEA_HepaRG_JUN: Life Technologies and Expression Analysis (LTEA) Assay for JUN Transcription Factor using HepaRG (AID 2283513). The method, boiled down:
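HepaRG cells, 48 h post-plating, exposed 48 h in serum-free induction medium to 8-point half-log series (top 100 uM, 0.5% DMSO), duplicate; mRNA by qRT-PCR (TaqMan, Fluidigm), normalized to ACTB/GAPDH/POLR2A; bidirectional fit vs DMSO.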

Read-out in experiment [16]: Lipase C (LIPC), LIPC (gene 3990)
As to the kind of experiment: LTEA_HepaRG_LIPC: Life Technologies and Expression Analysis (LTEA) Assay for Lipase C (LIPC) using HepaRG (AID 2283514). The method, boiled down: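 HepaRG cells, 48 h after plating, treated in duplicate for 48 h in serum-free induction medium over 8 half-log concentrations from 100 uM, 0.5% DMSO. LIPC mRNA by TaqMan qRT-PCR normalized to ACTB/GAPDH/POLR2A; bidirectional fit versus DMSO.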

Read-out in experiment [17]: Lipoprotein lipase (LPL), LPL (gene 4023)
As to the kind of experiment: LTEA_HepaRG_LPL: Life Technologies and Expression Analysis (LTEA) Assay for Lipoprotein lipase (LPL) using HepaRG (AID 2283515). The method, boiled down: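 Differentiated HepaRG cells, plated 48 h, then exposed 48 h in serum-free induction medium to 8 concentrations (top 100 uM, half-log steps) in 0.5% DMSO, duplicate. LPL mRNA measured by qRT-PCR, normalized to ACTB, GAPDH and POLR2A.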

Read-out in experiment [18]: MicroRNA 122 (MIR122), gene 406906
As to the kind of experiment: LTEA_HepaRG_MIR122: Life Technologies and Expression Analysis (LTEA) Assay for MicroRNA 122 (MIR122) using HepaRG (AID 2283516). Also: the transcript read is the microRNA miR-122. The gist of the method:
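Differentiated human HepaRG cells in serum-free induction medium exposed 48 h to 8 half-log concentrations from 100 uM in 0.5% DMSO, duplicate. MIR122 quantified by Fluidigm TaqMan qRT-PCR, normalised to ACTB, GAPDH, POLR2A; fold change fitted bidirectionally versus DMSO.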

Read-out in experiment [19]: Intercellular Adhesion Molecule 1 (ICAM1), ICAM1 (gene 3383)
As to the kind of experiment: LTEA_HepaRG_ICAM1: Life Technologies and Expression Analysis (LTEA) Assay for Intercellular Adhesion Molecule 1 (ICAM1) using HepaRG (AID 2283507). The method, boiled down:
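Differentiated human HepaRG cells in serum-free induction medium exposed 48 h in duplicate to 8 half-log concentrations (top 100 uM, 0.5% DMSO). ICAM1 mRNA quantified by TaqMan qRT-PCR, normalized to ACTB, GAPDH and POLR2A; bidirectional fitting versus DMSO.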

Sequence of Hypoxia-inducible factor 1-alpha (Homo sapiens) (Q16665 whole entry, looked up): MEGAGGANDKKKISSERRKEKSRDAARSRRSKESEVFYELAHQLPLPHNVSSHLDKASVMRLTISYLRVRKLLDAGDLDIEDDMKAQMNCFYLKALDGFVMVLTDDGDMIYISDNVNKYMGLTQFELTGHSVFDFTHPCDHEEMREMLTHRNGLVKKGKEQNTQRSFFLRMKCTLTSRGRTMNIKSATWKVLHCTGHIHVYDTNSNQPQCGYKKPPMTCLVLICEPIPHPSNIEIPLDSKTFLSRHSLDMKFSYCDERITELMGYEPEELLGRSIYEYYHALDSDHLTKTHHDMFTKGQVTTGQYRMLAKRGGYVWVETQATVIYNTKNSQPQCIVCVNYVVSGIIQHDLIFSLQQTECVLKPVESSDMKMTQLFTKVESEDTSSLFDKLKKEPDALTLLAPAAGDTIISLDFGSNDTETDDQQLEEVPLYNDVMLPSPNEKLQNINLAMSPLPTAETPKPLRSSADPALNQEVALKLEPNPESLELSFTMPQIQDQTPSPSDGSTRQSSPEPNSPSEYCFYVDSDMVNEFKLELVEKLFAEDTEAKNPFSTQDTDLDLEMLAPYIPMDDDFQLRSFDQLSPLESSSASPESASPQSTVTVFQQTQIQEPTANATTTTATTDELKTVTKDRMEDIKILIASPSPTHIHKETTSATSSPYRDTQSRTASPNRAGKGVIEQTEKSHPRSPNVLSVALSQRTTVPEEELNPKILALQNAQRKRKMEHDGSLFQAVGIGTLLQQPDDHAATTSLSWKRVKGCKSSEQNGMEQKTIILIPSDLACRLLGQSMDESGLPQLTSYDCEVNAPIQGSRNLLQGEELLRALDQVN

With `COc1ccc2c(c1)c(CC(=O)O)c(C)n2C(=O)c1ccc(Cl)cc1`, the compound was classed as inactive in [1], in experiment [2], in experiment [3], in experiment [4], in experiment [5] and in experiment [6]. Further, the compound was classed as inactive (in experiment [7]; in [8]; with HGF (gene 3082); in experiment [9]; in experiment [10]; in [11]). Also, the compound was called inactive in [12], in experiment [13], in [14], in [15], in experiment [16] and in [17]. Further, the result in [18] was inactive.
Consider `C[Si]1(C)O[Si](C)(C)O[Si](C)(C)O[Si](C)(C)O1`, for which the result in experiment [1], in experiment [2], in [4], in [5], in experiment [6] and in [7] was inactive. Also, the compound was classed as inactive (in experiment [8]; in the experiment with HGF (gene 3082); in experiment [9]; in [19]; in experiment [10]; in [11]). Moreover, the outcome in experiment [12], in experiment [13], in experiment [14], in experiment [15], in [16] and in experiment [17] was inactive.
`CN[C@H]1CC[C@@H](c2ccc(Cl)c(Cl)c2)c2ccc(S(N)(=O)=O)cc21`: the result (in experiment [1]; in [2]; in experiment [4]; in [5]; in experiment [7]; with HGF (gene 3082)) was inactive. Further, the outcome in experiment [13] and in [18] was inactive. The AC50 – broadly, the midpoint of the concentration-response curve, whichever way the signal moves – is 71.1 µM (active) in experiment [3]; 72.1 µM (active) in experiment [6]; 50 µM (active) in experiment [8]; 87.7 µM (active) in experiment [9]; 57.7 µM (active) in [10]; 77.4 µM (active) in experiment [11]. The AC50 is 50 µM (active) in experiment [12]; 10.9 µM (active) in experiment [14]; 94.5 µM (active) in [15]; 15.8 µM (active) in [16]; 11.9 µM (active) in [17].
